Screening results (PubChem)
LASV entry inh: qHTS for Inhibitors of binding or entry into cells for Lassa Virus; Lassa virus pseudotype entry inhibition, cell reporter; Potency, µM (titrated, usually from 37.9 µM), without a hit: at the highest dose activity change, negative = inhibition, hits mostly inhibitors; 300,000 compounds, 1.2% hits; AID 540256, 2011; calls by dose curve; tested in HEK293 cells; further: potency means the concentration at half of the fitted maximal effect; nearly all actives have a fitted effect of over 50% in size
FMDV antiviral: High Throughput Screening for Foot and Mouth Disease Virus Antivirals; AID 1159524, 2015; FMDV antiviral cell-based qHTS; 410,000 compounds, 1.2% hits; Potency, µM (top dose mostly 57.9 µM), inactives show at the highest dose activity change, negative = inhibition, actives largely listed as inhibitors; calls by dose curve; tested in HEK293T cells; further: read-out not given here; potency means the concentration at half of the fitted maximal effect; nearly all actives have a fitted effect of over 45% in size
HCMV inh: qHTS Assay for inhibitors of the human cytomegalovirus (HCMV) | 410,000 compounds, 4.5% hits | HFF cells, HCMV-luciferase reporter, 72 h; stronger effect = lower value | activity change, negative = inhibition, % at 57.5 µM; in the data active means activity change below about -60%; inconclusive means no clear call, values can overlap the other calls; inactive means above about -39%
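Inhibition of viral replication was scored as loss of reporter luminescence in HFFs infected with HCMV-luciferase (MOI 1 PFU/cell) for 72 h; compounds tested at 2 doses, normalized to buffer and Salinomycin controls.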
MARV entry inh: qHTS for inhibitors of binding or entry into cells for Marburg Virus; Marburg virus pseudotyped entry inhibition, cell reporter; Potency, µM (titrated, usually from 37.8 µM), for the others: top-dose activity change, negative = inhibition, hits mostly inhibitors; 300,000 compounds, 1.8% hits; calls by dose curve; tested in HEK293 cells; further: potency means the concentration at half of the fitted maximal effect
Vaccinia Venus: qHTS for Stage-Specific Inhibitors of Vaccinia Orthopoxvirus: Venus Reporter Primary qHTS. Vaccinia virus Venus reporter expression, fluorescence. AID 720580, 2013. Potency, µM (titrated, usually from 36.5 µM), inactives show at the top dose activity change, negative = inhibition, most hits filed as inhibitors. 330,000 compounds, 0.46% hits; calls by dose curve; tested in A549 cells; further: potency means the concentration at half of the fitted maximal effect; nearly all actives have a fitted effect of over 30% in size
VACV mCherry inh: qHTS for Stage-Specific Inhibitors of Vaccinia Orthopoxvirus: mCherry Reporter Primary qHTS; 310,000 compounds, 0.63% hits; Vaccinia virus mCherry reporter infection, fluorescence; Potency, µM (series often up to 36.5 µM), without a hit: at the top dose activity change, negative = inhibition, hits mostly inhibitors; calls by dose curve; tested in A549 cells; further: potency means the concentration at half of the fitted maximal effect; nearly all actives have a fitted effect of over 35% in size
* hit, by the source's call; i = inactive; u = inconclusive; x = not tested or not shown; [ ] = remark or other dose. This is a sample that favours compounds with a hit; in the whole collection about 6.5% have one here. On the % scale 0 is the no-effect control and ±100 the full control effect.

SMILES	LASV entry inh	FMDV antiviral	HCMV inh	MARV entry inh	Vaccinia Venus	VACV mCherry inh
CC(C)c1ccc(S(=O)(=O)N2CCN(C(=O)Cc3ccsc3)CC2)cc1	-5%	9%	-13	-3%	-25%	-21%
CCCc1[nH]nc2c1C(c1ccccc1OC)C(C#N)=C(N)O2 (stereo not given)	23%	28µM*	36	3%	-20%	-12%
Clc1ccc(Cn2c3c(c4ccccc42)CCc2cc4ccccc4nc2-3)cc1	x	x	x	x	-9%	-3%
Cc1ccccc1CNC(=O)c1nn(-c2ccccc2F)nc1CO	19%[46.1 µM]	-14%	-13	17%[46.1 µM]	-12%	-7%
O=C(Cc1ccc(NC(=O)C2CCCN(C(=O)c3ccccc3)C2)cc1)Nc1cccc(C(=O)N2CCCC2)c1 (stereo not given)	x	x	32	x	x	x
CC(C)(C)Cc1c(-c2ccc(C#N)cc2)nc2c(Cl)cc(C(F)(F)F)cn12	x	u	-83*	x	-10%	9%
C(=N\Nc1nc2ccccc2[nH]1)/c1cccs1	18%	71%	40	u	-13%	i
Cc1ccc(NC(=O)Cn2cnc(C(=O)Nc3ccc(C)c(C)c3)n2)cc1C	x	-10%	-1	4%	-1%	-1%
COc1ccc(C(=O)Nc2sc3c(c2C(N)=O)CCCC3)cc1OC	x	16%	x	x	x	x
N/C(=N\OC(=O)/C=C/c1ccccc1Cl)c1cccnc1	-14%	55%	74	u	3%[7.34 µM]	-8%[7.34 µM]
Cc1c(CN2CCOc3c(O)cc(-c4nc5ccccc5s4)cc3C2)cnn1C	x	u	x	x	-13%	-25%
NC(=S)Nc1ccc(Cl)c(Cl)c1	x	7%	-60*	x	x	x
Cc1ccc(NC(=O)Cn2c(-c3cncs3)nc3ccccc32)cc1Br	u	-7%	-23	x	-14%	-2%
Fc1cccc(-c2cc3cnc(Nc4ccc(C(F)(F)F)cc4)cc3[nH]2)c1	x	x	-7	x	x	x
COc1ccc(S[C@]2(c3nc(C)no3)CC(=O)N(c3ccc(Cl)cc3)[C@@H]2c2ccc(OC)cc2)cc1	x	x	9	x	x	x
NC(Cc1ccc(F)cc1)c1csc(Nc2ncccn2)n1 (stereo not given)	x	-19%	-18	x	7.9µM*	7.1µM*
Cc1nc(-c2cccc(NC(=O)C(C)Oc3ccccc3)c2)cs1 (stereo not given)	8.9µM*	-5%	-36	-2%	-18%	0%
O=C(O)c1cccc2c1C(=O)c1ccc(-c3ccc(F)cc3F)cc1S2(=O)=O	x	0%	-61*	x	1%	-5%
Cn1cc(CN2CCCC(C(=O)c3cc(F)ccc3F)C2)c2ccccc21 (stereo not given)	u	6%	-30	10µM*	-21%	-20%
CCOC(=O)c1c(O)c2cc(Cl)ccc2n(CC)c1=O	-1%	7%	-8	-6%[46.1 µM]	-4%	u
Cc1nc2c3ccccc3n(CCN3CCCCC3)c2s1	x	x	x	-6%	x	x
CCN(CC)c1ccc(/C=N/NC(=O)c2cccc(S(=O)(=O)N3CCOCC3)c2)c(O)c1	u	u	-75*	u	u	1.8µM*
O=C(NC(=S)N1CCN(c2ccccn2)CC1)c1ccccc1	1%	-22%	-20	0%	-8%	-16%
CCN(c1ccccc1)S(=O)(=O)c1ccc(C(=O)Nc2cccc(C)n2)cc1	x	u	19	x	x	x
CCCCCCOc1ccc(NC(=O)CC2C(=O)N(CC)C(=S)N2Cc2ccco2)cc1 (stereo not given)	u	-12%	-90*	u	u	u
CCCCN(CC)CCNC(=O)c1cc2c(=O)[nH]c3ccc(C)cc3c2s1	u	-27%	-65*	5µM*	u	-21%
Cc1cc(NC(=O)c2ccc(C)s2)n(-c2nc3ccccc3[nH]2)n1	9%	13%	-74*	10%	u	-11%
